Source: PubChem BioAssay (NCATS)
Results filed as inconclusive are left out. The source made the active and inactive calls. Calls come from the whole dose curve; as a rule, active = well fitted inhibition curve with a large enough effect; inconclusive = small, poorly fitted or top-dose-only effect; inactive = flat fitted curve, though single readings scatter.
% is set by controls: 0 for no effect and ±100 for the full control effect; potency is the fitted concentration of half-maximal effect.

The compounds below were run on CRL-7250 (assay: Cytotoxic Profiling of Annotated Libraries Using Quantitative High-Throughput Screening (AID 1296008; note: nearly all actives have a fitted effect of over 60% in size)). Conditions: Five cell lines viability, CellTiter-Glo ATP luminescence, 48-72 h; max response: active compounds read low.
Summary of the method: (§1)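 Cytotoxicity was measured as CellTiter-Glo ATP luminescence, read after 10 min at room temperature. Compound treatment of the cells lasted 48 or 72 hr at 37 degrees Celsius in a qHTS format.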
`CC(=O)Nc1cccc(Nc2ncnc(N3CCC(OCc4ccc(OC(F)(F)F)cc4)CC3)n2)c1C` was tested, and the Potency was 13 µM (active). In the case of `CO[C@H]1[C@@H](O)[C@H](O[C@H]2CC[C@@]3(C)C(CCC4C3CC[C@]35COC6(COC(=O)C6)C3CCC45O)C2)O[C@@H](C)[C@@H]1OC1OC(CO)C(OC2OC(CO)C(O)C(O)C2O)C(O)C1O` (some centres undefined), the Potency was 3.48 µM (active). For `NC(N)=NC(=O)c1cnn(-c2cccc3ncccc23)c1C1CC1`, the max response was -23.8% (inactive).

The compounds below were run on HaCat in the same assay as above. Conditions: Five cell lines viability, CellTiter-Glo ATP luminescence, 48-72 h; max response: active compounds read low.
Summary of the method: as §1
`CCCCCCCOc1cc2c(cc1/C(C)=C/c1ccc(C(=O)O)cc1)C(C)(C)CCS2(=O)=O` was tested, and the outcome was “inactive”. `Cc1c(OCc2cccc(-c3ccc(C(=O)O)cc3)c2)cc2c(c1C)C(=O)C(C1CCCC1)C2` (centres undefined) was tested, and the max response was -12% (inactive). With `CC(=O)OC1C(OC(=O)c2ccccc2)C2C(=C(C)CCC2(C)C)C23CCC(C)(C2)C(=O)CC13` (centres undefined) the max response was -3.85% (inactive). `CCN(Cc1cc(Nc2nc(C)cn3c(-c4cn[nH]c4)cnc23)sn1)C(C)(C)CO` was tested, and the Potency was 1.46 µM (active). In the case of `CNC(=O)c1cc(Oc2ccc(NC(=O)c3cccc(C(F)(F)F)c3)cc2)ccn1`, the max response was -5.26% (inactive). `O=C(NS(=O)(=O)c1ccc(Br)s1)c1ccc(Cl)cc1Cl` was tested, and the max response was 3.71% (inactive). `COc1cc(O)c2c(c1)/C=C/C[C@H](O)[C@H](O)C(=O)/C=C\C[C@H](C)OC2=O` was tested, and the Potency was 9.2 µM (active). With `CCOc1cc(C(C)(C)C)ccc1C1=NC(C)(c2ccc(Cl)cc2)C(C)(c2ccc(Cl)cc2)N1C(=O)N1CCN(CCCS(C)(=O)=O)CC1` (centres undefined) the Potency was 20.6 µM (active). For `NC(=O)CCCSc1nc(N)nc(-c2c(Cl)cc3c4c(cccc24)COC3)n1`, the Potency was 0.291 µM (active). With `CC(F)(F)CN1CCOc2c(nn(-c3ccccc3Cl)c2-c2ccc(Cl)cc2)C1=O` the max response was -16.2% (inactive). In the case of `CCCn1ncc(CN2CCCC(C(=O)c3cccc(OC(C)C)c3)C2)c1C` (centres undefined), the max response was 4.33% (inactive). For `CC(C)=C[C@@H]1[C@H](CO[C@@H]2O[C@H](CO)[C@@H](O)[C@H](O)[C@H]2O)C1(C)C`, the outcome was “inactive”. In the case of `O=C(Nc1ccccc1)c1ccc(Nc2nnc(-c3ccc(O)cc3)c3ccccc23)cc1`, the max response was -7.55% (inactive). In the case of `CCc1cc2c(cc1CC)CC(NCC(O)c1ccc(O)c3[nH]c(=O)ccc13)C2` (centres undefined), the max response was 2.19% (inactive). In the case of `COC(=O)C[C@H]1[C@]2(C)C3=C(C)[C@H](c4ccoc4)C[C@H]3O[C@@H]2[C@H](O)C2[C@](C)(C(=O)OC)C=CC(=O)[C@@]21C` (some centres undefined), the max response was -7.74% (inactive). `COc1cccc(-c2cc(F)ccc2C2Cc3nc(N)nc(C)c3C(=O)N2)n1` (centres undefined) was tested, and the Potency was 0.0461 µM (active). With `CCC(C)CNCC(=O)N1CCc2sccc2C1COc1cccc(C)c1` (centres undefined) the max response was 1.97% (inactive). In the case of `C/C=C/[C@@H]1C=C[C@@H]2C[C@H](C)CC[C@H]2[C@]1(C)/C(O)=C1/C(=O)[C@@H](CO)N(C)C1=O`, the max response was 3.96% (inactive). In the case of `Cc1cc(C(C)Nc2ccccc2C(=O)O)c2nc(N3CCOCC3)cc(=O)n2c1` (centres undefined), the Potency was 7.31 µM (active). For `CCc1cccc(CC)c1-n1c(C=C(C)C)c(C(=O)N2CCNCC2)cc(-c2nc(-c3ccc(C(F)(F)F)cc3)cs2)c1=O`, the max response was -5.33% (inactive). `Cc1noc(C)c1-c1cc(O)cc(C(O)c2ccccc2)c1` (centres undefined) was tested, and the max response was -28.1% (inactive). In the case of `CCCc1ccc(OCC(=O)N(Cc2nc(-c3cccnc3)no2)C(C)C)cc1`, the max response was -2.41% (inactive). For `CC1(C)CC[C@]2(C(=O)O)CC[C@]3(C)C(=CCC4[C@@]5(C)C[C@@H](O)[C@H](O)[C@@](C)(CO)C5CC[C@]43C)[C@@H]2[C@@H]1O` (some centres undefined), the max response was -17.5% (inactive). With `C[C@@H](Nc1ncnc2[nH]c(-c3ccc(O)cc3)cc12)c1ccccc1` the Potency was 0.82 µM (active). For `CC(=O)NC(C)c1cnc(-c2cnc(Oc3ccc(OC(C)C)cc3)s2)s1` (centres undefined), the max response was 2.34% (inactive). With `C/C(=C/C=C\C=C\Cc1cnco1)[C@@H](O)C(C)(C)C(N)=O` the max response was -5.26% (inactive). `COc1cc(C(C)C)c(Oc2cnc(N)nc2N)cc1I` was tested, and the max response was -19.2% (inactive). `Cc1nc2c(C(F)(F)F)cccc2nc1-c1ccc(-c2cccc(S(C)(=O)=O)c2)cc1` was tested, and the max response was -0.882% (inactive). For `O=C(NCCCN1CCOCC1)c1cnn2c(-c3ccccc3)cc(-c3ccccc3)nc12`, the max response was -15.4% (inactive). For `COC(=O)c1cc(Br)cnc1N1CCC(NC2CCCCC2)C(O)C1` (centres undefined), the max response was -7.79% (inactive). In the case of `CC(=O)Nc1nc(C)c(-c2nc(N3CCCC(O)C3)no2)s1` (centres undefined), the Potency was 4.11 µM (active).
